# The list is a sample of the results.
# aSyn 5UTR act – Activators via SNCA 5'UTR binding, MLPCN | actives 7.1% (n = 300,000) | activity score, % (tested at 7.5 µM), hits read low | alpha-synuclein 5'UTR reporter, activators screen; in the data active = activity score below about -60%
# Active calls of the source: *.
SMILES,aSyn 5UTR act
CC(C)(C)Nc1nc(-c2ccc3c(c2)CCN3C(=O)C2CC2)cs1,-80.4*
Cc1ccccc1-c1nnc(SCc2ccccc2F)o1,-148.7*
C(=N\Nc1nc2ccccc2s1)/c1ccc2c(c1)OCO2,-189.6*
CC1CCC(NC(=O)c2ccc(NS(=O)(=O)c3ccc4[nH]c(=O)[nH]c4c3)cc2)CC1 (configuration not stated),-124.4*
CCOc1ccc(S(=O)(=O)Nc2cc(OC)ccc2OC)cc1,80.7
O=C(CCn1nnc2ccccc21)N1CCN(c2ccccc2)CC1,-118.9*
S=C(NCc1ccccn1)Nc1ccccc1Cl,-115.3*
COc1ccccc1Nc1ccc(Nc2ccccc2OC)nn1,-171.1*
Cc1cccc2sc(N(CCCN(C)C)C(=O)c3ccc4ncsc4c3)nc12,-91.9*
O=C(Nc1ccn(Cc2ccc(Cl)cc2)n1)c1ccc2c(c1)OCO2,-70.4*
c1ccc(N=Nc2ccc3cccccc2-3)cc1,-259.0*
CCOc1cc(CNCCCN2CCOCC2)cc(Br)c1OCc1ccccc1Cl,96.4
CCCc1ccc2oc(C(=O)N(C)Cc3cnccn3)c(C)c2c1,-72.6*
COCCCNC(=S)NNC(=S)Nc1ccc(F)cc1F,-105.9*
CCCNC(=O)c1noc2c1CCc1cc(OC)ccc1-2,-70.8*
O=C(Nc1ccc(N2CCCCC2)cc1)c1ccc2c(c1)OCCO2,-86.7*
COc1ccc(CCNC(=O)c2cc3c(=O)n4cccc(C)c4nc3n(CCCN3CCOCC3)c2=N)cc1,-67.3*
Cc1c(C(=O)O)cccc1-c1ccc(C=O)o1,-80.4*
COc1ccc(/C=C/c2ccc3ccccc3[n+]2C)cc1OC,-123.9*
Cc1ccc2c(c1)c(C)c(C)n2CC(O)Cn1nnc2ccccc21 (configuration not stated),-70.1*
CN(C)c1cccc(/C=C(\C#N)c2ccccc2)c1,-154.5*
Fc1ccc2nc3[nH]c4ccccc4c3nc2c1,-160.7*
CCCCN(C)C(=O)CCC(=O)Nc1ccc2nc(N3CCOCC3)cc(C)c2c1,-75.7*
O=C(Nc1ccc(-c2cn3c(n2)SCC3)cc1)c1ccc2ccccc2n1,-185.8*
Cc1ccc(/C=N/N2CCN(Cc3ccccc3)CC2)s1,-83.2*
SMILES,aSyn 5UTR act
CCOc1nc(NCc2ccco2)nc(Nc2ccccc2F)n1,-108.0*
COc1cc(OC)cc(-c2nnc(SCc3c(F)cccc3Cl)o2)c1,-101.3*
C=CCn1c(C)cc(C(=O)CSc2nc3ccccc3[nH]2)c1C,59.3
CC1SCC(NC(=O)c2ccccc2Cl)CS1 (configuration not stated),-101.6*
O=C(Cc1ccc(Br)cc1)c1ccc(O)cc1O,-121.4*
COc1ccccc1C(=O)Nc1ccc2oc(-c3ccc(F)cc3)nc2c1,-201.4*
N#C/C(=C\C=C\c1ccccc1)C(=O)NCc1ccco1,-63.1*
CC1=C(C)/C(=N\OS(=O)(=O)c2ccccc2)C=CC1=O,-79.9*
CCc1ccc(C(=O)Nc2ccc3nc(C)ccc3c2)cc1,-177.5*
COc1ccc(-c2nc(-c3ccc(Br)o3)no2)cc1OC,-210.5*
CC(=O)c1ccc(NC(=O)c2ccc3snnc3c2)cc1,-118.6*
O=S(=O)(Cc1nc2ccccc2s1)c1ccccc1,-68.7*
O=C1NC(c2ccccc2)=N/C1=C/c1ccco1,-270.3*
Cc1nc2cc(-c3ccc(F)cc3)[nH]n2c(=O)c1C,-129.3*
NC(=NCCc1ccccc1)NC(=O)c1cc(Cl)ccc1O,-108.1*
COc1ccc(C2=CC(c3sccc3C)n3nnnc3N2)cc1 (configuration not stated),-130.2*
COc1ccc(C([O-])=Nc2ccc[n+](-c3nc4ccccc4nc3NS(=O)(=O)c3ccccc3)c2)cc1,83.7
COc1ccc(C(=O)Nc2cc(OC)nc(OC)n2)cc1,-125.4*
CCOC(=O)Cn1cncc1-c1ccc([N+](=O)[O-])cc1,-118.7*
COc1ccc(NC(=O)CSc2ccc(C)cc2)cc1,-148.6*
c1ccc(-c2cn3nc4c(nc3n2)CCCC4)cc1,109.3
O=C(Nc1ccccc1)C(=O)Nc1ccc2c(c1)N(C(=O)C1CC1)CCC2,-121.0*
CCOC(=O)c1cc([N+](=O)[O-])sc1NC(=O)c1ccc(S(=O)(=O)N2CC3(C)CC2CC(C)(C)C3)cc1 (configuration not stated),54.5
CCN(CC)CCn1c(=N)n(CCOc2ccccc2)c2ccccc21,-93.1*
COC(=O)c1ccc2[nH]c(C(C)(C)O)c(C)c2c1,-93.7*
CNc1nc(N/N=C/c2cc3c(cc2[N+](=O)[O-])OCO3)nc(Nc2ccccc2)n1,73.6
COc1ccc(-c2nnc(SC(C)C(=O)Nc3cccc(Cl)c3)o2)cc1 (configuration not stated),-160.4*
O=C(N/N=C/c1c[nH]c2ccccc12)c1cccs1,-127.2*
CCC(C)(C)C1CCC(=NNC(=O)c2ccoc2C)CC1 (configuration not stated),-111.8*
CCCc1cc(=O)n2[nH]c(-c3ccc(Br)cc3)cc2n1,-87.3*

# Screens from PubChem.
